Assay results published in PubChem BioAssay AID687001 (Broad Institute, 2013).
Entries with a potency or affinity are not part of this list. The source made the active and inactive calls.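 Rule for the calls: active = signal-lowering compounds whose fitted half-maximal concentration is at or below twice the top tested dose in every run; inconclusive = runs disagree, flat 30 to 70% inhibition, or poor curve fit; inactive = the rest.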

Target: Protein S100-A4 (Homo sapiens) (UniProt P26447)
Experiment: S100A4-myosin IIA binding inhibitor potency, dose response, biochemical, fluorescence polarization, cherry-picked hits (AID 687001)

Chain of Protein S100-A4 (Homo sapiens) (P26447 whole entry, looked up): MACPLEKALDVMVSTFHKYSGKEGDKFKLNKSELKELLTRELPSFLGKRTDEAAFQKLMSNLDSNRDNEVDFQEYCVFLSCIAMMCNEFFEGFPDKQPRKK

Row | Structure (SMILES) | outcome
1 | CC(C)(C)c1cc[n+](-c2[nH]c(=O)sc2/C=N/N=C(\[O-])c2ccccc2)cc1 | inactive
2 | COc1ccccc1NC(=O)N[C@H]1CC[C@H](CCNS(=O)(=O)c2ccc(Cl)cc2)O[C@H]1CO | inactive
3 | CCn1c(=O)c2ccccc2n2c(SCC(N)=O)nnc12 | inactive
4 | CCOc1cc(S(=O)(=O)N2CCC(c3nc4ccccc4s3)CC2)c(OCC)cc1S(=O)(=O)N1CCCCC1 | inactive
5 | Cc1cc(Cl)nc(-n2nc(C)cc2C)n1 | inactive
6 | CCc1nc2c(OCc3ccccc3OC)cccn2c1N(C)C(=O)C(C)C | inactive
7 | CCCCn1c(SCC(=O)NC2CCS(=O)(=O)C2)nc2ccccc2c1=O (stereo not given) | inactive
8 | COc1cccc(-c2ccc([C@@H]3[C@H](CO)N4CCCCN(C(=O)c5ccc(F)cc5)C[C@@H]34)cc2)c1 | inactive
9 | C[C@H]1CN([C@@H](C)CO)C(=O)c2cc(NC(=O)NC3CCCCC3)ccc2O[C@@H]1CN(C)C(=O)Nc1ccccc1 | inactive
10 | CCN(CC(=O)NCc1ccc(F)cc1)C(=O)/C=C/c1ccc(OC)c(S(=O)(=O)NC(C)C)c1 | inactive
11 | Cc1ccc(S(=O)(=O)N(C)C[C@H]2OCCCC[C@@H](C)Oc3ccc(NS(=O)(=O)c4c(C)noc4C)cc3C(=O)N([C@@H](C)CO)C[C@H]2C)cc1 | inactive
12 | C[C@@H]1CN([C@@H](C)CO)C(=O)c2cccc(N(C)C)c2O[C@@H]1CN(C)C(=O)Nc1cccc2ccccc12 | inactive
13 | Cc1ccc(S(=O)(=O)N(C)C[C@H]2Oc3ccc(NC(=O)Nc4ccccc4)cc3C(=O)N([C@@H](C)CO)C[C@H]2C)cc1 | inactive
14 | CC(C)[C@H](NC(=O)N1CCn2c1nc1ccccc12)C(=O)NCc1ccccc1Cl | inactive
15 | C[C@H](NC(=O)C[C@@H]1CC[C@H](NC(=O)C2CCOCC2)[C@@H](CO)O1)c1ccccc1 | inactive
16 | CC(C)C(=O)Nc1ccc2c(c1)C(=O)N(C)[C@H]1CC[C@H](CC(=O)Nc3cccc(F)c3)O[C@@H]1CO2 | inactive
17 | CCN(CC(=O)Nc1ccccc1C(F)(F)F)C(=O)c1ccc(NC(=O)c2cccs2)cc1 | inactive
18 | COc1ccc(C(=O)OCc2nnc(-c3ccccc3)o2)cc1S(=O)(=O)N1CCOCC1 | inactive
19 | Cn1c(-c2ccc(Cl)cc2)cnc1NCc1cc2c(cc1[N+](=O)[O-])OCO2 | inactive
20 | COc1ccc(NC(=O)N(C)C[C@H]2Oc3ccc(N(C)C)cc3C(=O)N([C@@H](C)CO)C[C@@H]2C)cc1 | inactive
21 | COc1ccc(S(=O)(=O)N2CCCCC2)cc1NC(=O)CCOc1cc(C)ccc1C | inactive
22 | CCOc1ccc(N(CC(=O)NCCOc2ccccc2OC)S(=O)(=O)c2ccccc2)cc1 | inactive
23 | Cc1ccccc1NC(=O)C1CCN(S(=O)(=O)c2ccc3c(c2)NC(=O)C(C)S3)CC1 (stereo not given) | inactive
24 | COC(=O)C[C@@H]1CC[C@H]2[C@H](COc3ccc(NS(=O)(=O)c4ccc(C)cc4)cc3C(=O)N2C)O1 | inactive
25 | CC1(C(=O)Nc2cnc3ccccc3c2)CCN1Cc1cc2ccccc2o1 (stereo not given) | inactive

Row | Structure (SMILES) | outcome
26 | CO[C@@H]1CN(C)C(=O)c2ccc(NC(=O)c3ccc(F)cc3)cc2OC[C@H](C)N(C(=O)CC2CC2)C[C@H]1C | inactive
27 | O=C(C[C@H]1C[C@@H]2c3cc(NC(=O)C4CCOCC4)ccc3O[C@@H]2[C@H](CO)O1)NCCN1CCCCC1 | inactive
28 | COc1ccc(S(=O)(=O)Nc2ccc3c(c2)C(=O)N([C@@H](C)CO)C[C@@H](C)[C@H](CN(C)C(=O)Nc2ccccc2)OCCCC[C@@H](C)O3)cc1 | inactive
29 | C[C@@H]1CN([C@@H](C)CO)C(=O)c2cc(NC(=O)CCC(F)(F)F)ccc2O[C@@H]1CN(C)C(=O)Nc1ccc(F)cc1 | inactive
30 | CCOC(=O)C1CCCN(C(=O)c2cc(S(=O)(=O)N3CCCCCC3)ccc2OC)C1 (stereo not given) | inactive
31 | Cc1cccc(C)c1NC(=O)C1(C)CCC(=O)N1CCOc1ccccc1 (stereo not given) | inactive
32 | COc1ccc(C2/C=C\CN(S(=O)(=O)c3cccc4cccnc34)CC(=O)N2Cc2ccc(F)cc2)cc1 (stereo not given) | inactive
33 | O=C(O)c1ccc(/C=C2\SC(=S)N(NC(=O)c3ccccc3)C2=O)cc1 | inactive
34 | COc1ccc2oc(C)c(C(=O)c3ccc(C)cc3)c2c1 | inactive
35 | Cn1cnc(CCNC(=O)C[C@@H]2CC[C@H]3[C@@H](COC[C@@H](O)CN3C(=O)C3CC3)O2)c1 | inactive
36 | O=C(C[C@@H]1CC[C@@H]2[C@H](COC[C@@H](O)CN2C(=O)c2ccc3c(c2)OCO3)O1)NCCN1CCCC1 | inactive
37 | CCCNC(=O)N[C@H]1C=C[C@@H](CC(=O)N2CCN(C)CC2)O[C@@H]1CO | inactive
38 | Cc1noc(C)c1S(=O)(=O)N(C)C[C@H]1Oc2ccc(N(C)C)cc2CC(=O)N([C@H](C)CO)C[C@H]1C | inactive
39 | COCC(=O)N1[C@H](CO)[C@@H](c2ccccc2)C12CN(C(=O)Cc1ccccn1)C2 | inactive
40 | O=C(NCCS(=O)(=O)NCCCc1ccccc1)c1ccccc1 | inactive
41 | O=C(O)c1ccccc1SCCS(=O)(=O)c1ccc(Cl)cc1Cl | inactive
42 | CO[C@H]1CN(C)C(=O)c2cc(NC(=O)Nc3ccc(C(F)(F)F)cc3)ccc2OC[C@H](C)NC[C@H]1C | inactive
43 | CCN1C(=O)c2ccccc2S(=O)(=O)c2ccc(C(=O)NCC(OC)OC)cc21 | inactive
44 | Cc1ccc(OC(=O)N(C)C[C@@H]2OCc3cn(nn3)CCCC(=O)N([C@H](C)CO)C[C@H]2C)cc1 | inactive
45 | CC(C)n1c(CNC(=O)c2ccccc2F)nnc1SCC(=O)c1ccc(F)cc1 | inactive
46 | Cc1ccc(S(=O)(=O)Nc2ccc(O)c3ccccc23)c(C)c1 | inactive
47 | O=C(C[C@H]1CC[C@H](NS(=O)(=O)c2cccc(F)c2)[C@@H](CO)O1)NCc1ccc2c(c1)OCO2 | inactive
48 | CCCCNC(=O)CNC(=S)N(CCCN1CCOCC1)Cc1cccs1 | inactive
49 | C[C@@H]1CN([C@@H](C)CO)C(=O)c2cc(NC(=O)C3CC3)ccc2O[C@@H]1CN(C)Cc1ccc(Cl)c(Cl)c1 | inactive
50 | C[C@H]1CN([C@@H](C)CO)C(=O)c2cc(-c3cccc(C#N)c3)cnc2O[C@@H]1CN(C)Cc1cccnc1 | inactive
